# Measured values as given in PubChem BioAssay AID463173 (ICCB-Longwood Screening Facility, Harvard Medical School, 2010).
# The campaign covered roughly 52,000 compounds. About 1,700 (3.3%) were called active. Shown is part of a subset that was picked to be rich in actives. Values without a mark were called inactive. Cut-off read from the data, not from the text of the source: active = survival mostly below about 52% (no sharp cut-off); inactive = mostly above about 56%.
# Tested on: Wild type
# Assay: growth inhibition of S. aureus wild type versus tarO mutant, primary screen, teichoic acid synthesis inhibitors, RN4220, OD600 (AID 463173)
# Conditions: S. aureus RN4220 wild type/DeltatarO growth, OD600, 18 h, hits give low values, screened at 18.75 µg/mL (by protocol)
row,Structure (SMILES),survival
1,Cc1ccnc(NC(c2cc(C)ccc2O)c2ccc3cccnc3c2O)c1 (configuration not stated),3% (active)
2,Cc1ccc(N2CC(NC(=O)CCCc3ccccc3)CC2=O)cc1 (configuration not stated),53%
3,Cc1ccc(NC(=O)C2CCN(C(=O)c3cnn(-c4ccccc4)c3-n3cccc3)CC2)cc1C,84%
4,O=C(Nc1ccccc1)C1CCCN1C1CCCCC1 (configuration not stated),108%
5,CCOc1ccccc1N1CC(c2nc3ccccc3n2CCCCOc2ccccc2)CC1=O (configuration not stated),73%
6,Cc1ccc(C)c(N2CCN(C(=O)c3cc(C)nc4c3c(C)nn4-c3ccccc3)CC2)c1,134%
7,CC1CCN(C(=O)c2ccc3c(c2)OCCO3)CC1,105%
8,COc1ccc(N2CCN(C(=O)c3cc4c(s3)-c3ccccc3OC4)CC2)cc1,116%
9,Cc1ccc(NC(=O)c2ccc(Cl)cc2Cl)c(C(=O)c2ccccc2)c1,1% (active)
10,COc1cccc(OCc2nc3ccccc3n2Cc2ccccc2C)c1,87%
11,CCCn1c2ccccc2c2cnn(CC(=O)NCC3CCN(Cc4ccc(F)cc4)CC3)c(=O)c21,74%
12,CCc1nn(CC(=O)NC(C)c2ccccc2)c(=O)c2cc3sccc3n12 (configuration not stated),91%
13,CCCN(C(=O)c1sc2nc3n(c(=O)c2c1C)CCCC3)c1ccccc1C,80%
14,Cc1ccc(Nc2nc3ccccc3nc2-n2nc(C)cc2C)c(Cl)c1,88%
15,COc1ccc(C(=O)c2cnc3ccc(C)cc3c2S(=O)(=O)c2ccccc2)cc1,79%
16,COc1ccc(-n2c(C)nc3c(cnn3-c3ccc(C)c(C)c3)c2=O)cc1Cl,118%
17,CSc1nc(Nc2ccc(C)cc2C)cc(-c2ccccc2)n1,50%
18,O=C(CCN1CCCCC1)c1ccccc1,92%
19,CCn1c(SC)nnc1C1CCCN(C(=O)c2ccccc2-c2ccccc2)C1 (configuration not stated),120%
20,CCOC(=O)c1c(Nc2cccc(O)c2)nnc(-c2ccccc2)c1-c1ccccc1,44%
21,COc1ccc(-c2ccc(/C=N/NC(N)=O)o2)cc1,114%
22,CC1CCCN(c2c(S(=O)(=O)c3ccccc3)cnc3ccc(Cl)cc23)C1 (configuration not stated),121%
23,CCOC(=O)c1ccc(CN(Cc2ccc(Cl)cc2Cl)S(=O)(=O)c2cccc(Cl)c2)cc1,73%

row,Structure (SMILES),survival
1,O=C(CSc1nc2ncccc2o1)Nc1ccc(Cl)cc1F,81%
2,CCC(Sc1nnc(C)n2c1cc1occc12)C(=O)Nc1ccccc1OC (configuration not stated),90%
3,Cc1cccc(-c2nc(CCNC(=O)COc3ccccc3)cs2)c1,73%
4,Cc1ccc2c(c1)C(=O)C(=O)N2Cc1ccc(OCCC(C)C)cc1,79%
5,COc1ccc(Nc2nnc(-c3ccc(C)c(S(=O)(=O)NCCO)c3)c3ccccc23)cc1C(N)=O,70%
6,O=c1[nH]c2ccccc2c(O)c1-c1nc2ccccc2c(=O)[nH]1,109%
7,COc1ccc(N(C)C(=O)c2cc3c(s2)-c2ccccc2OC3)cc1,13% (active)
8,CCNc1nc(NCC)nc(N(n2cnnc2)S(=O)(=O)c2ccc(C)cc2)n1,45%
9,COc1cccc(-c2nc(-c3ccc(-c4ccccc4)nc3OC)no2)c1,2% (active)
10,CN(C)c1cc(Nc2ccc(Cl)cc2)c2c3c(onc13)-c1ccccc1C2=O,96%
11,Cc1cccc(Cn2c(Cc3ccccc3)nc3ccccc32)c1,29% (active)
12,O=C(Oc1ccccc1Cl)c1cc(-c2ccc3c(c2)OCCO3)on1,-7% (active)
13,O=C(c1ccc2c(Cl)c3c(nc2c1)CCCC3)N1CCN(c2ccccc2F)CC1,0% (active)
14,O=C(c1nc(-c2ccc(Cl)cc2)n2c1CCCCC2)N1CCN(c2ccccc2F)CC1,68%
15,Cc1oc(-c2cccc(Cl)c2)nc1CN1CCC(C(=O)NC(C)C)CC1,92%
16,CCOC(=O)CSc1nc2c(sc3ccccc32)c(=O)n1CCc1ccccc1,75%
17,CC(C)CCNC(=O)c1ccc2c(c1)N(C)C(=O)c1ccccc1S2,-6% (active)
18,Cc1cccc(NC(=O)CCn2nc(C)c3c(C)n(-c4ccccc4)nc3c2=O)c1C,65%
19,O=C(Oc1cccc2cccnc12)c1ccccc1,1% (active)
20,Cc1ccc(C)c(NC(=O)CSc2nc3ccccc3nc2N2CCOCC2)c1,76%
21,COc1ccc(OC)c(Nc2ncnc3c2cnn3-c2ccc(C)cc2)c1,14% (active)
22,CCCCc1nc2ccccc2n2c(-c3ccc(OC)cc3)c3c(=O)n(C)c(=O)n(C)c3c12,52%
23,O=C(CSc1nnc(NC(=O)Nc2ccccc2)s1)Nc1cccc(F)c1,75%

row,Structure (SMILES),survival
1,Cc1cccc(N2CCN(C(=O)C3CCN(c4ncnc5c4nc4n5CCCCC4)CC3)CC2C)c1 (configuration not stated),1% (active)
2,CC(C)(C)n1cnc2cc(NS(=O)(=O)c3ccccc3)ccc21,112%
3,CCCCCCSc1ncc(C#N)c(N)n1,119%
4,Cc1ccc2nc(N3CCN(c4ccc(F)cc4)CC3)c3nnnn3c2c1,14% (active)
5,Cc1ccc(NC(=O)C2C3C=CC4(O3)C2C(=O)N(c2ccccc2F)C4C(=O)NC2CCCC2)cc1 (configuration not stated),84%
6,Oc1ccc(-c2nc(-c3ccccc3)c(-c3ccc(Br)cc3)[nH]2)cc1,-2% (active)
7,Cc1ccc(C(=O)NCC(c2ccco2)S(=O)(=O)c2cccs2)cc1C (configuration not stated),99%
8,CCOC(=O)c1sc2cccc(F)c2c1S(=O)(=O)NCc1ccccc1Cl,130%
9,CC(C)CNS(=O)(=O)c1ccccc1,120%
10,COc1ccc(NC(=O)c2c(C(=O)Nc3ccccc3)sc3nc(C)cc(=O)n23)cc1,93%
11,NC(=O)CSc1nnc(CNc2ccc(Cl)cc2)n1Cc1ccccc1,125%
12,CC(C)c1ccc2occ(CC(=O)Nc3ccccc3Cl)c2c1,81%
13,Cc1ccc(OCC(=O)Nc2ccc(OCc3cc(=O)n4cccc(C)c4n3)cc2)cc1C,-6% (active)
14,COc1cccc(NC(=O)CCc2nnc3n(CC(C)C)c(=O)c4ccccc4n23)c1,92%
15,CCOC(=O)CNC(=O)c1cc2c(=O)oc3ccccc3c2s1,146%
16,O=C(CSc1nc2c([nH]c3ccccc32)c(=O)n1-c1ccccc1)Nc1cccc(C(F)(F)F)c1,-6% (active)
17,Cc1ccc(-c2nc3ncccc3o2)cc1NC(=O)c1ccc(-c2ccc(Cl)cc2)o1,73%
18,Cc1ccc(OCC(=O)Nc2c(C(=O)c3ccc(Cl)cc3)oc3ccccc23)cc1C,129%
19,CCOCCc1nn2c(=O)cc(COC(=O)c3ccco3)nc2s1,85%
20,Cc1cc(C)cc(C(=O)Nc2cc(C(F)(F)F)ccc2N2CCN(c3ccccc3)CC2)c1,78%
21,CCOc1ccc(CNC(=O)c2cc3c(=O)n(C)c4ccccc4c3s2)cc1,84%
22,CCOc1cccc2sc(NC(=O)c3ccc(S(=O)(=O)N4CCCc5ccccc54)cc3)nc12,88%
23,Cc1ccc(CCNC(=O)c2ccc3c(c2)c(C)c(C)n3Cc2ccccc2)cc1,125%

row,Structure (SMILES),survival
1,CCOc1ccc(C(c2c(O)cc(C)n(Cc3ccco3)c2=O)N2CCN(C)CC2)cc1 (configuration not stated),66%
2,CC(C)OC(=O)CSc1nnc(-c2ccc(O)cc2)n1-c1ccccc1,116%
3,CNS(=O)(=O)c1cn(CC(=O)N2CCN(c3ccc(OC)cc3)CC2)cc1S(=O)(=O)NC,69%
4,Cc1ccc(Cn2c(=N)n(CC(=O)c3ccccc3)c3ccccc32)cc1,107%
5,CC(=O)Nc1ccc(C(=O)N2CC(C)OC(C)C2)cc1 (configuration not stated),133%
6,CCn1c2ccccc2c2cc(CN3CCN(Cc4ccccc4Cl)CC3)ccc21,1% (active)
7,COc1ccccc1/C=C/c1nc2ccccc2n1C(C)C,2% (active)
8,Cc1nc2c(-c3ccc(F)cc3)c(C)nn2c(C)c1CCC(=O)N1CCN(c2ccccc2)CC1,75%
9,COc1ccc(-c2nc3sc(CCNC(=O)C(=O)Nc4ccccc4C#N)c(C)n3n2)cc1,85%
10,CC1=C(C(=O)Nc2ccc(C)cc2C)C(c2cccs2)n2nc(SCc3ccccc3Cl)nc2N1 (configuration not stated),76%
11,Cc1ccc(OCCn2c(CCNC(=O)C3CCCCC3)nc3ccccc32)cc1,65%
12,CCOC(=O)c1c(C)[nH]c(C)c1S(=O)(=O)NCC(=O)Nc1cc(C)ccc1OC,75%
13,C=C(C)Cn1c(SCC(=O)c2ccccc2)nc2sc3c(c2c1=O)CCCC3,84%
14,COc1cccc(Nc2nc(-c3ccccc3)c3cc(C)ccc3n2)c1,9% (active)
15,COc1cc(-c2noc(CSc3nc(-c4ccccc4)cc(=O)[nH]3)n2)cc(OC)c1OC,59%
16,CCc1ccc(NC(=O)Cn2c(=O)ccc3cc(S(=O)(=O)N4CCCC4)ccc32)cc1,148%
17,Cc1nc2nc(NCc3cccc(Br)c3)[nH]n2c(=O)c1Cc1ccccc1,68%
18,Cc1cc(C)cc(NC(=O)C(C)N2Cc3ccccc3C2=O)c1 (configuration not stated),63%
19,CCc1ccc(NC(=O)CC2C(=O)N(c3cccc(C)c3)C(=O)N2Cc2cccs2)cc1 (configuration not stated),-3% (active)
20,CCCCn1cc2c(c1-c1ccc(Cl)cc1)c(=O)n(C)c(=O)n2C,83%
21,Cc1ccc2oc(=O)n(CCCOc3ccc(Cl)cc3)c2c1,-9% (active)
22,COc1ccc(C(C)NC(=O)CN(c2cc(OC)ccc2OC)S(=O)(=O)c2ccccc2)cc1 (configuration not stated),76%
23,CC(C)c1ccc(NC(=O)c2cc3c(=O)oc4ccccc4c3s2)cc1,87%
